# Rows were chosen to be rich in hits. Some 11% of all compounds tested hit in one or more screens of this group.
# NPSR antagonist: neuropeptide S receptor (human) antagonism, cAMP | Potency, µM (top dose mostly 38.3 µM), for the others: at the highest dose activity change, negative = inhibition, actives largely listed as inhibitors | actives 1% (n = 220,000) | CHO-NPSR cells, cAMP TR-FRET, antagonist mode | Q6W5P4; active means well fitted curve in the direction sought with a large enough effect; inconclusive means small, poorly fitted or top-dose-only effect, or another doubt; inactive means no such curve, though single readings can be large; an effect the other way counts as inactive or inconclusive; further: potency means the concentration at half of the fitted maximal effect; nearly all actives have a fitted effect of over 50% in size
# ALDH1A1 inh: blocks purified human ALDH1A1 activity. AID 1030. actives 7.3% (n = 220,000). Purified ALDH1A1, NADH fluorescence, propionaldehyde substrate. P00352. Potency, µM (series often up to 75.3 µM), without a hit: top-dose activity, negative = inhibition, actives largely listed as inhibitors;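 further: potency means the concentration at half of the fitted maximal effect; plate controls were no enzyme wells and a reference inhibitor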
# Target sequence (P00352 whole entry, looked up): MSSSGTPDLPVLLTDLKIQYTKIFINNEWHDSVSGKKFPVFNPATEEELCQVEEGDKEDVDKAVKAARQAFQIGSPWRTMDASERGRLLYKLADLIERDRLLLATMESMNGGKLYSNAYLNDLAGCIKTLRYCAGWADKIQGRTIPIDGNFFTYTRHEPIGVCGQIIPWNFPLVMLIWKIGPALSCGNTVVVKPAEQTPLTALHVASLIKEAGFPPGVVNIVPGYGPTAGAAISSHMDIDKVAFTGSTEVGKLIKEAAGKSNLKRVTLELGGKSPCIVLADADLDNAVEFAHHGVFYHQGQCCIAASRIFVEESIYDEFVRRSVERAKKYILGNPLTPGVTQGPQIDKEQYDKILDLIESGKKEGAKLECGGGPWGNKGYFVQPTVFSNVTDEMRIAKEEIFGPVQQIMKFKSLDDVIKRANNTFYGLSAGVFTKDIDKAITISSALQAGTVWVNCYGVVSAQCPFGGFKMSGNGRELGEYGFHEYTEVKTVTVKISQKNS
# HPGD block: inhibitors of human 15-hydroxyprostaglandin dehydrogenase (HPGD). purified HPGD, NADH fluorescence kinetic, PGE2 substrate. actives 4.3% (n = 150,000). Potency, µM, without a hit: at the highest dose activity change, negative = inhibition, hits mostly inhibitors; further: potency means the concentration at half of the fitted maximal effect
# Target sequence (P15428 whole entry, looked up): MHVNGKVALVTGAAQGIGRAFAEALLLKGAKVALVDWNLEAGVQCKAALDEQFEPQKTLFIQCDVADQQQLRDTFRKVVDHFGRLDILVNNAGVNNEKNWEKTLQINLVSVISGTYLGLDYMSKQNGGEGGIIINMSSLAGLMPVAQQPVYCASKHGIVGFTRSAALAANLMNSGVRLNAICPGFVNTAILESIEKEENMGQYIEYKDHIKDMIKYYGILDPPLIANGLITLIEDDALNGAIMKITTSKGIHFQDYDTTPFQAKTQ
#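 20 nM HPGD preincubated 15 min at room temperature with compound in 50 mM Tris-HCl pH 8, 0.01% Tween 20. Started with 1 mM NAD+ and 30 uM prostaglandin E2; NADH fluorescence (360/450 nm) read 5 times over 30-s intervals, last minus first.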
# IMPase Li inh: cell-permeable IMPase inhibitors with lithium potentiation; CHO-M1 cells, IP1 TR-FRET (IP-One), carbachol + lithium; Potency, µM (doses to about 59.4 µM), inactives show top-dose activity, negative = IMPase inhibition, usual class: inhibitors; actives 0.35% (n = 210,000); active means well fitted curve in the direction sought with a large enough effect; inconclusive means small, poorly fitted or top-dose-only effect, or another doubt; inactive means no such curve, though single readings can be large; an effect the other way counts as inactive or inconclusive;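 further: IP1 builds up when IMPase is blocked and the TR-FRET signal falls; potency means the concentration at half of the fitted maximal effect; plate controls were basal vehicle for no effect and high inhibitor control for full effect; nearly all actives have a fitted effect of over 50% in size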
#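 CHO cells stably expressing M1 receptor (2000/well, cultured 16–30 h) treated 30 min at 37C with compound plus low lithium. Cytosolic IP1 by TR-FRET (665/620 ratio and 620 channel) after 10 min lysis; AC50 by Hill fit.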
# IMPase inh: cell-permeable inhibitors of inositol monophosphatase (IMPase); CHO-M1 cells, IP1 accumulation, HTRF TR-FRET ratio; inhibition (IP1 accumulation), % at 46.1 µM; 120,000 tested, under 10 active; active means well fitted curve in the direction sought with a large enough effect in the signal ratio, not every such curve was filed as active; inconclusive means small, poorly fitted or top-dose-only effect, or a change in a side signal; inactive means no such curve, though single readings can be large or run the other way; the % refers to the signal ratio;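 further: cells stimulated with carbachol in lithium chloride buffer; plate controls were DMSO basal wells for no effect and reference inhibitor wells for full effect; higher means more IMPase inhibition seen as more IP1 and lower FRET ratio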
#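 In this qHTS, compounds (final up to 46 uM) act on CHO-M1 cells that are then activated through the M1 receptor with carbachol, in pH 7.4 buffer containing 50 mM LiCl, for 30 min. IP1 accumulation is quantified by the IP-One immunoassay.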
# PNC assembly inh: inhibitors of perinucleolar compartment assembly; PC3M PTB-GFP, PNC prevalence imaging, 16 h; stronger effect = lower value; activity change (PNC), negative = inhibition, % at 10 µM; actives 3.1% (n = 140,000);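 active means readout at or below -70, meaning at least 70% loss of cells showing the perinucleolar compartment, a nuclear body marking cancer cells; inconclusive means readout between -30 and a set limit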;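 further: plate controls were DMSO wells for no effect and camptothecin positive control wells for full effect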
#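 PC3M cells stably expressing PTB-GFP, 750–1000 cells/well, treated 16 h at 37 °C with compound (23 nl of library stock), in duplicate. After paraformaldehyde fixation and Hoechst stain, imaged at 20x; PNC prevalence scored by image analysis.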
# Starred values were filed as active, the others as inactive; u = inconclusive; x = no result given; [ ] = remark or other dose. Unless noted, the call rests on the fitted dose curve; in most records, active means well fitted inhibition curve with a large enough effect (not every such curve was filed as active); inconclusive means small, poorly fitted or top-dose-only effect, or another doubt; inactive means no such curve, though single readings can be large or run the other way. Unless noted, on the % scale 0 is the no-effect control and ±100 the full control effect.
SMILES,NPSR antagonist,ALDH1A1 inh,HPGD block,IMPase Li inh,IMPase inh,PNC assembly inh
N#CCc1c(C#N)c(N)nc(N2CCCC(O)C2)c1C#N (stereo not given),21%,3.5µM*,x,5%,x,x
O=C(c1cc(-c2ccc3c(c2)OCO3)on1)N1CCN(c2ccccc2)CC1,u,u,u,-11%[38.3 µM],u,-8
NNc1nc(-c2ccccc2)cs1,-18%,-8%,x,8%,x,x
COc1cc(C2C(C#N)=C(N)Oc3cc(C)n(CC4CCCO4)c(=O)c32)cc2c1OCO2 (stereo not given),-14%[46.1 µM],25µM*,-19%,2%[38.3 µM],2,13
Cc1cccc(C2N(c3nccs3)C(=O)C3CCCN32)c1 (stereo not given),-7%[46.1 µM],u,x,x,u,8
O=C(CCC(=O)Nc1ccccc1)N/N=C/c1ccncc1,u,-9%,22µM*,9%[38.3 µM],u,-9
O=C1CCC/C1=c1\s/c(=C\c2cccnc2)c(=O)n1-c1ccccc1,-17%[46.1 µM],6.3µM*,-13%,24%[38.3 µM],14,-10
COc1ccc(N2CCc3c(C)nc4c(OC)cccc4c32)cc1,-26%,28µM*,x,29%,x,x
COc1cccc2sc(Nc3nc(-c4cc5ccccc5oc4=O)cs3)nc12,-13%,u,u,11%,9,-84*
O=C1c2ccccc2C(=O)N1c1cccc(-c2csc(Nc3ccc4c(c3)OCO4)n2)c1,0%,7.1µM*,-17%,2%,-5,20
CCc1nc(C)cn1S(=O)(=O)c1ccc(Cl)c(Cl)c1Cl,-5%[46.1 µM],-3%,-13%,18%,19,u
C/C(Cl)=C\Cn1c(O)c(N=NC(N)=S)c2cc(Br)ccc21,u,0.45µM*,x,30%,x,x
N#Cc1ccccc1NC(=O)Nc1ccc(Cl)cc1,0%[46.1 µM],u,-14%,-4%[38.3 µM],-2,-109*
Cc1ccc(NC(=O)COC(=O)c2cc(Cl)cc(Cl)c2)c(Br)c1,-5%,15%,-6%,-2%,x,-21
CC1CCN(c2c(NCC3CCC(C(=O)NC4CCCCCC4)CC3)c(=O)c2=O)CC1 (stereo not given),-8%,x,x,x,x,x
COc1ccccc1-c1nnc(Nc2nc3c(OC)cccc3s2)o1,8%[46.1 µM],u,u,u,0,-87*
O=C(N=Nc1c(O)n(Cc2ccccc2)c2ccccc12)c1ccc(O)cc1,-45%,13µM*,-6%,14%,x,29
COc1ccccc1OCC(=O)Sc1ccc(C)cc1,-13%[46.1 µM],-4%,32µM*,1%[38.3 µM],1,-19
CC1(C)CC(=O)C(C=Nc2ccccc2)=C(O)C1,-4%[46.1 µM],3%,x,x,-2,-19
NC12CCc3c(no[n+]3[O-])C1(O)CC(c1ccccc1)=[N+]2[O-] (stereo not given),-10%[46.1 µM],-4%,-10%,17%[38.3 µM],2,-1
CC(=O)c1ccc(N2CCN(c3ccc(S(=O)(=O)NCCCN(C)C)cc3[N+](=O)[O-])CC2)cc1,-1%,19µM*,x,12%,x,x
COc1ccc(C(=O)C(Cc2cc(C(C)=O)ccc2OC)N2CCCC2)cc1 (stereo not given),-3%,u,x,12%,x,x
CCOc1cc(C=C(C#N)C#N)ccc1Oc1ccc([N+](=O)[O-])cn1,-39%,3.2µM*,x,11%,x,x
O=S(=O)(c1ccc(-c2csc(-c3cccnc3)n2)cc1)N1CCCC1,u,u,u,22%[38.3 µM],-1,17
Nn1c(Cc2cccc3ccccc23)nnc1SCn1nnc2ccccc2c1=O,-10%[46.1 µM],-1%,-16%,24%[38.3 µM],3,u
SMILES,NPSR antagonist,ALDH1A1 inh,HPGD block,IMPase Li inh,IMPase inh,PNC assembly inh
Cc1nc2ccccn2c1C(=O)NN=C1CCCC1,6%,u,x,5%,x,x
Cc1ccc(S(=O)(=O)Nc2ccc(NC(=O)Nc3cccc(C(F)(F)F)c3)cc2)cc1,u,-2%,-8%,15%,u,u
O=C1OC(c2ccccc2)=C/C1=C/c1cccs1,-8%,-4%,-5%,9%,x,-18
Cc1ccc(NC(=O)COC(=O)C2CC2)c(Br)c1,5%,7%,18µM*,-6%,x,-20
C[N+](C)(C)CCOP(=O)(O)OP(=O)([O-])OC[C@H]1O[C@@H](n2ccc(N)nc2=O)[C@H](O)[C@@H]1O,9%,10%,2%,8%,x,-105*
O=C(CSc1nnc(-c2ccc(O)cc2)n1Cc1ccccc1)NNC(=O)c1ccc(Br)cc1,16%,u,-7%,-4%,x,-20
CCC1C(=O)N=C(SCC(=O)Nc2ccc(S(N)(=O)=O)cc2)NC1=O (stereo not given),20%,u,x,5%,x,x
C/C(=N/N=C(/N)SCc1ccccc1)C(C)(C)C,12%,u,x,2%,x,x
COCc1cc(C)n(CC(=O)Nc2c(C)cccc2C)c(=O)c1C#N,1%,-148%,x,5%,x,x
COc1ccccc1CN(Cc1cc2cc3c(cc2[nH]c1=O)OCCO3)Cc1nnnn1Cc1ccco1,u,u,u,0%[38.3 µM],5,23
Cc1ccccc1NC(=O)CN1C(=O)C2C3CC(C(Br)C3Br)C2C1=O (stereo not given),4%,10µM*,14µM*,-10%,x,-17
Cc1ccccc1OCC(=O)N(Cc1ccc(C(C)C)cc1)C1CCS(=O)(=O)C1 (stereo not given),x,x,x,x,10,x
CCOc1ccc(C2C(C#N)=C(N)SC(N)=C2C#N)cc1OCC,8%[46.1 µM],u,22µM*,u,-23,34
CC1CCN(C(=O)c2scc3c2OCCO3)CC1,-3%[46.1 µM],-2%,16µM*,-9%[38.3 µM],-3,-23
CCOC(=O)C(C)Sc1nc2c(cnn2-c2ccc(C)cc2)c(=O)[nH]1 (stereo not given),1%[46.1 µM],6%,-7%,4%,10,-26
O=C(N/N=C/c1cc(Cl)ccc1O)C(=O)Nc1ccccc1OC(F)(F)C(F)F,-16%,-4%,-19%,-17%,x,-90*
CCC(=O)NCCCCNC(=O)CC,-3%[46.1 µM],4%,-17%,6%[38.3 µM],-3,24
CCOc1ccc2sc(NS(=O)(=O)c3ccc(OC)c(OC)c3)nc2c1,-12%[46.1 µM],u,16µM*,1%[38.3 µM],9,36
Cc1cc(/C=C2\SC(=Nc3ccccc3)NC2=O)c(C)n1-c1ccc(S(N)(=O)=O)cc1,5%[46.1 µM],28µM*,-18%,28%[38.3 µM],11,-30
c1cc(Nc2ncnc3sccc23)cc(-c2nnc3n2CCCCC3)c1,-8%[46.1 µM],-7%,22µM*,10%[38.3 µM],5,10
CCOC(=O)N1CCN(C(=O)CNS(=O)(=O)c2cccs2)CC1,-3%[46.1 µM],4%,1%,-10%[38.3 µM],-4,14
O=S(=O)(/N=C/c1c(O)ccc2ccccc12)c1cccs1,-2%[46.1 µM],11µM*,u,15%[38.3 µM],-4,32
O=C(Nc1nnc(CSCc2ccccc2F)s1)c1cccc([N+](=O)[O-])c1,-3%[46.1 µM],25µM*,u,10%,0,-100*
CC1=C(C(=O)Nc2ccccn2)C(c2ccc(Cl)cc2Cl)NC(=S)N1 (stereo not given),-8%,2.5µM*,x,1%,x,x
O=S(=O)(NC1CCCCC1)c1ccc(-c2csnn2)s1,-8%[46.1 µM],-4%,14µM*,14%[38.3 µM],7,7
